Compound activity as filed in PubChem.
In the library only some 2.8% were active in any assay of this set; here they are far more common.
Pol beta inh-1 – inhibitors of human DNA polymerase beta; 340,000 tested, 1.3% active; Pol beta primer extension/strand displacement, fluorescence kinetic; Potency, µM (titrated, usually from 114 µM), inactives show at the top dose activity change, negative = inhibition, usual class: inhibitors; P06746; also: potency is read from the fitted curve at half-maximal effect; % is scaled to controls: 0 for no effect and ±100 for the full control effect
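10 nM enzyme + cpd, 15 min RT; start with substrate 50 nM final; read 0 min and after 10 min RT. Corrected, normalized data; 4-parameter Hill curve fit.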
Pol kappa inh-1 – blocks human DNA polymerase kappa activity; Q9UBT6; purified Pol kappa, fluorescent DNA synthesis assay, 10 min; Potency, µM (doses to about 107 µM), inactives show at the top dose activity, negative = inhibition, most hits filed as inhibitors; 400,000 tested, 0.53% active; also: potency is read from the fitted curve at half-maximal effect; % is scaled to controls: 0 for no effect and ±100 for the full control effect
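10 nM Pol kappa preincubated 15 min at room temperature with compounds, then reaction started with substrate at 50 nM final. Fluorescence read kinetically at 0 and 10 min; buffer-only wells served as negative control.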
POLI inh – inhibitors of human DNA polymerase iota. AID 588590. 390,000 tested, 1% active. Q9UNA4. Potency, µM (doses to about 115 µM), inactives show at the top dose activity, negative = inhibition, usual class: inhibitors. Pol iota fluorescent replication assay, 10 min; also: potency is read from the fitted curve at half-maximal effect
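Fluorescent replication assay read twice, at 0 min and 10 min after adding 50 nM (final) substrate. Enzyme (10 nM) and compounds were first incubated 15 min at room temperature; enzyme-free buffer wells were negative controls.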
WRN helicase inh-1 – WRN helicase (human) inhibition. WRN helicase unwinding, fluorescent forked duplex, kinetic. Potency, µM (top dose mostly 114 µM), for the others: at the top dose activity change, negative = inhibition, hits mostly inhibitors. 360,000 tested, 0.46% active. AID 651768; also: potency is read from the fitted curve at half-maximal effect; % is scaled to controls: 0 for no effect and ±100 for the full control effect; nearly all actives have a fitted effect of over 55% in size
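Kinetic red-fluorescence monitoring (525/598 nm) tracks WRN helicase activity after 100 nM fluorophore-quencher forked duplex and 2 mM ATP are added to 20 nM enzyme pretreated 15 min at room temperature with compound.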
PI5P4Ka inh – inhibitors of human PI5P4K alpha. P48426. PI5P4Kalpha enzyme, ADP-Glo luminescence, 60 min; hits give low values. max response, %. 330,000 tested, 1.2% active. AID 652105; active = max response of -50% or lower; inconclusive = between -30% and -50%; inactive = -30% or higher; also: value at the top dose of about 77 µM; % is scaled to controls: 0 for no effect and ±100 for the full control effect
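Enzyme plus substrate dispensed, test compounds pinned in, then ATP (5 microM final) added. After 60 min at RT, ADP-Glo reagent 1 for 45 min and reagent 2 for 30 min preceded luminescence imaging.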
Pol eta inh-1 – blocks human DNA polymerase eta activity. AID 588591. Q9Y253. 390,000 tested, 1.2% active. recombinant Pol eta, fluorescent DNA replication assay. Potency, µM (doses to about 114 µM), for the others: at the top dose activity change, negative = inhibition, actives largely listed as inhibitors; also: potency is read from the fitted curve at half-maximal effect; % is scaled to controls: 0 for no effect and ±100 for the full control effect
Target sequence (Q9Y253 whole entry, looked up): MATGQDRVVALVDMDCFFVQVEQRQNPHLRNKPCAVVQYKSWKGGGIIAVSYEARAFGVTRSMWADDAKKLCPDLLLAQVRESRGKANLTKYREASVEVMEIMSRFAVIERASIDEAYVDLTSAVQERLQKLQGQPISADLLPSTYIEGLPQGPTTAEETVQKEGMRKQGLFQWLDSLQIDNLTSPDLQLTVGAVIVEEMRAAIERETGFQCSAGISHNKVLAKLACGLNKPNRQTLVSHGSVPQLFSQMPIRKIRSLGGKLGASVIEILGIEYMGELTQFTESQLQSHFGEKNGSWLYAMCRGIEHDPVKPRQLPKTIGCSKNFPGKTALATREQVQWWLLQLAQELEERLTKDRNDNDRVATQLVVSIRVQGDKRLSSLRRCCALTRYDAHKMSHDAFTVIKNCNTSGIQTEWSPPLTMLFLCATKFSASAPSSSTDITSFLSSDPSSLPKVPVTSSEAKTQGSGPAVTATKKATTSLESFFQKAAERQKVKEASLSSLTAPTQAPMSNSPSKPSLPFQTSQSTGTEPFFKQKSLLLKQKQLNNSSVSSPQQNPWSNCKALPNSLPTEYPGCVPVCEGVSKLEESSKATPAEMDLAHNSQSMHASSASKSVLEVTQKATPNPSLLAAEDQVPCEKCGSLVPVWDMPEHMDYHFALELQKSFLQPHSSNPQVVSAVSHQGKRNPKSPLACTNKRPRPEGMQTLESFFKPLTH
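Pol eta (10 nM) was preincubated with compounds for 15 min at room temperature, after which fluorescent replication substrate (50 nM final) was added to start the reaction. Fluorescence was read kinetically at 0 and 10 min.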
Pol beta inh-2 – Inhibitors of human DNA polymerase beta, hit validation | shares compounds with Pol beta inh-1 | Pol beta primer extension/strand displacement, fluorescence kinetic | Potency, µM, actives largely listed as inhibitors | 250 tested, 87% active | AID 540280; calls by dose curve; also: potency is read from the fitted curve at half-maximal effect
Klenow counter – Klenow polymerase inhibition, pol beta selectivity check | shares compounds with Pol beta inh-1 | Klenow exo- polymerase counter-screen, fluorescent DNA substrate | activity change, negative = inhibition, % at 57.1 µM | 250 tested, under 10 active | AID 540300
HIV RT inh – inhibits HIV-1 reverse transcriptase in counter-screen. activity % (negative = inhibition, positive = activation), % at 57.1 µM. HIV-1 RT polymerase activity, counter-screen. shares compounds with Pol beta inh-1. 250 tested, under 10 active. AID 540301
POLB valid – validation of human DNA polymerase beta inhibitors; shares compounds with Pol beta inh-1; radiolabeled primer extension gel assay, phosphorimager; inhibition, % at 10 µM; 110 tested, 91% active; AID 540325;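 active = inhibition at 10 µM of 30% or more; inconclusive = no clear call, values can overlap the other calls; inactive = inhibition at 10 µM under 30%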
Pol iota confirm – Human Pol iota inhibitor confirmatory assay | shares compounds with Pol kappa inh-1 | Pol iota primer extension, TAMRA/BHQ fluorescence | Potency, µM, usual class: inhibitors | 1,500 tested, 77% active | AID 720496; also: potency is read from the fitted curve at half-maximal effect
Pol kappa inh-2 – Pol kappa (human) inhibition, cherry-pick confirmation; Potency, µM, most hits filed as inhibitors; 920 tested, 76% active; AID 720501; shares compounds with Pol eta inh-1; purified Pol-kappa, fluorescent strand-displacement substrate; also: potency is read from the fitted curve at half-maximal effect
Pol eta inh-2 – Pol eta (human) inhibition, cherry-pick confirmation; shares compounds with Pol eta inh-1; Pol eta primer extension, TAMRA/BHQ fluorescence, 10 min; Potency, µM, hits mostly inhibitors; 2,600 tested, 64% active; AID 720502; also: potency is read from the fitted curve at half-maximal effect
WRN helicase inh-2 – WRN helicase inhibition, cherry-pick retest; shares compounds with WRN helicase inh-1; WRN helicase DNA unwinding, fluorescence kinetic; Potency, µM (top dose mostly 57.1 µM), without a hit: at the highest dose activity, negative = inhibition, actives largely listed as inhibitors; 610 tested, 63% active; AID 720497; also: potency is read from the fitted curve at half-maximal effect; nearly all actives have a fitted effect of over 65% in size
TO displacement – counter-screen for WRN helicase inhibitors: DNA binding | shares compounds with WRN helicase inh-1 | thiazole orange DNA binding displacement, fluorescence | Potency, µM (series often up to 57.1 µM), for inactives: at the top dose activity change, negative = inhibition, hits mostly inhibitors | 610 tested, 10% active;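 also: drop in dye fluorescence marks compound binding to DNA; potency is read from the fitted curve at half-maximal effect; % is scaled to controls: 0 for no effect and ±100 for the full control effect; nearly all actives have a fitted effect of over 60% in size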
BLM helicase inh – counter-screen for WRN helicase inhibitors: human BLM helicase inhibition; 610 tested, 60% active; AID 720503; shares compounds with WRN helicase inh-1; Recombinant BLM helicase DNA unwinding, red fluorescence; Potency, µM (series often up to 57.1 µM), without a hit: at the top dose activity change, negative = inhibition, hits mostly inhibitors; also: potency is read from the fitted curve at half-maximal effect; nearly all actives have a fitted effect of over 60% in size
ADP-Glo counter – interferes with ADP-Glo detection without enzyme present; shares compounds with PI5P4Ka inh; AID 743285; ADP-Glo detection counter-screen, luciferase luminescence, no enzyme; 1,100 tested, under 10 active; Potency, µM (top dose mostly 76.9 µM), inactives show at the top dose activity change, negative = inhibition, actives largely listed as inhibitors
* marks the source's active call; other numbers are inactive results; [ ] = remark or other dose. Unless noted, calls follow the shape of the dose curve; as a rule, active = well fitted curve in the direction sought with a large enough effect; inconclusive = small, poorly fitted or top-dose-only effect, or another doubt; inactive = no such curve, though single readings can be large; an effect the other way counts as inactive or inconclusive.

For Cc1c(Cc2ccccc2)c(=O)oc2c(O)c(O)ccc12 the results were Pol beta inh-1 12.6µM*, Pol kappa inh-1 inconclusive, POLI inh 8.91µM*, WRN helicase inh-1 28.2µM*, PI5P4Ka inh -28.1, Pol eta inh-1 inconclusive, Pol beta inh-2 5.01*, Klenow counter -26.7, HIV RT inh 39.8, WRN helicase inh-2 6.81µM*, TO displacement -16.9% and BLM helicase inh 6.81µM*.
Screening O=C(CSc1n[nH]c(-c2ccccc2)n1)c1ccc(O)c(O)c1 returned Pol beta inh-1 15.8µM*, Pol kappa inh-1 25.1µM*, POLI inh 17.8µM*, WRN helicase inh-1 15.8µM*, Pol eta inh-1 39.8µM*, Pol beta inh-2 31.6*, Klenow counter -27.7, HIV RT inh inconclusive, POLB valid 25.4, WRN helicase inh-2 19.2µM*, TO displacement -2.0% and BLM helicase inh 19.2µM*.
Screening Cc1ccc(OCC(=O)Nc2cccc(OCc3cc(=O)n4cccc(C)c4n3)c2)cc1C returned Pol beta inh-1 17.8%, Pol kappa inh-1 -3.5%[60.1 µM], POLI inh -9.5% and Pol eta inh-1 6.2%.
For CC1=C(C(=O)OC(C)C)C(c2ccc(Cl)cc2)n2c(s/c(=C\c3ccc(OCC(=O)O)cc3)c2=O)=N1 (stereo unspecified) the results were Pol beta inh-1 3.55µM*, Pol kappa inh-1 -30.9%, POLI inh inconclusive, WRN helicase inh-1 -10.6%[11.6 µM], PI5P4Ka inh 1.9, Pol eta inh-1 8.91µM*, Pol beta inh-2 7.08*, Klenow counter -6.2, HIV RT inh 19.4, Pol iota confirm 37.7* and Pol eta inh-2 60.1*.
`Cn1cnc([N+](=O)[O-])c1S(=O)(=O)c1ccc(Cl)cc1` gave Pol beta inh-1 34.8%, Pol kappa inh-1 -7.1%, POLI inh 66.2%, WRN helicase inh-1 inconclusive, PI5P4Ka inh -1.0, Pol eta inh-1 -7.8%, WRN helicase inh-2 -19.3%, TO displacement -4.7% and BLM helicase inh -16.4%.
O=C(Nc1cccc(S(=O)(=O)NC2=NCCCCC2)c1)c1cc(-c2ccco2)nc2ccccc12 was read as Pol beta inh-1 7.94µM*, Pol kappa inh-1 79.4µM*, POLI inh 14.1µM*, WRN helicase inh-1 inconclusive, PI5P4Ka inh -73.0*, Pol eta inh-1 inconclusive, Pol beta inh-2 11.2*, Klenow counter -22.2, HIV RT inh 24.6 and ADP-Glo counter -9.5%.
Cc1cccc(N=C2NC(=O)/C(=C/c3cccnc3)S2)c1C was read as Pol beta inh-1 2.7%, Pol kappa inh-1 3.0%, POLI inh inconclusive, WRN helicase inh-1 -8.6%, PI5P4Ka inh -22.0 and Pol eta inh-1 -2.1%.
`CC1=NN(c2ccc(C)c(C)c2)C(=O)/C1=C\C=C\c1ccc([N+](=O)[O-])o1` gave Pol beta inh-1 7.08µM*, Pol kappa inh-1 50.1µM*, POLI inh 11.2µM*, WRN helicase inh-1 4.1%[11.6 µM], PI5P4Ka inh -52.0*, Pol eta inh-1 39.8µM*, Pol beta inh-2 31.6*, Klenow counter -19.2, HIV RT inh 17.4, POLB valid 98.6*, Pol iota confirm 42.3* and Pol eta inh-2 53.6*.
`CCC1CCCCN1CCCNC(=O)c1ccc2c(c1)N(Cc1ccccc1F)C(=O)c1ccccc1S2(=O)=O` (stereo unspecified) gave Pol beta inh-1 34.2%, Pol kappa inh-1 -5.5%, POLI inh 16.9% and Pol eta inh-1 -13.4%.
`CCc1ccc(C(=O)NNC(=O)c2ccc(=O)n(C)n2)cc1` gave Pol beta inh-1 inconclusive, Pol kappa inh-1 5.2%, POLI inh 19.5%, WRN helicase inh-1 4.7%, PI5P4Ka inh 0.2 and Pol eta inh-1 6.8%.
`CCOc1ccc(-c2ccc(NS(=O)(=O)c3cc(C)c(C)cc3C)cc2)nn1` gave Pol beta inh-1 inconclusive, Pol kappa inh-1 -11.4%[60.1 µM], POLI inh -7.8% and Pol eta inh-1 -14.1%.
For N#Cc1c(NC(=O)CSc2ncnc3sccc23)oc(-c2ccco2)c1-c1ccco1 the results were Pol beta inh-1 10µM*, Pol kappa inh-1 44.7µM*, POLI inh inconclusive, WRN helicase inh-1 inconclusive, PI5P4Ka inh -79.3*, Pol eta inh-1 14.1µM*, Pol beta inh-2 28.2*, Klenow counter -19.9, HIV RT inh -1.7, POLB valid 92.8*, Pol iota confirm 42.3*, Pol kappa inh-2 6.7*, Pol eta inh-2 19* and ADP-Glo counter 3.8%.
For COCC#Cc1ccc2c(c1)O[C@@H](CN(C)C(=O)Nc1ccc(OC)cc1)[C@H](C)CN([C@H](C)CO)S2(=O)=O the results were WRN helicase inh-1 -1.4%, PI5P4Ka inh 1.0 and Pol eta inh-1 -15.5%.
